Measurements reported in PubChem BioAssay (Tox21).
Values without a mark were called inactive. Active and inactive are the calls of the source. Calls follow the shape of the dose curve; as a rule, active = well fitted curve in the direction sought with a large enough effect in the repeat runs; inconclusive = weak or mixed curves; inactive = flat fitted curve, though single readings scatter.

Assay: qHTS assay to test for compound auto fluorescence at 535 nm (green) in HEK293 cell free culture (AID 720682)
Details: cell-free medium, green autofluorescence 485/535 nm, stronger effect = higher value; series mostly up to 46 µM; activity change: at the top concentration
Excerpt: U.S. Tox21 Program National Center for Advancing Translational Sciences [NCATS] NIH Chemical Genomics Center [NCGC] U.S. Environmental Protection Agency [EPA] National Institutes of Environmental Health Sciences [NIEHS] National Toxicology Program [NTP] U.S. Food and Drug Administration [FDA] Tox21 Assay Overview: Compound auto fluorescence often interferes with screening of the compound library against various biological targets and signaling pathways. Some of these compounds may have fluorophoric properties. Such properties may interfere with the assay outputs resulting in false positives and/or negatives. To decrease such complications and ensure the compound activities are relevant in terms of biological response, the Tox21 10K compound library was screened for auto fluorescence. From the fluorophores used as reporter signals in our screening assays, the auto fluorescence equivalencies of compounds against three fluorophores have been evaluated: Triamterene, Fluorescein and Rose Bengal sodium for blue, green and red fluorescence, respectively. The fluorescence intensities were measured using Excitation/Emission wavelengths at 405/460nm, 485/535nm and 540/590nm for blue, green and red labels, respectively. This assay includes the green fluorescence data.
Tox21 Assay Protocol Summary: 5 uL of culture medium (DMEM containing 10% FBS) per well was dispensed into black wall/clear bottom 1536-well plates using a Multidrop Combi Dispenser (ThermoFisher Scientific, Waltham, MA). After 23 nL compound or DMSO vehicle was transferred into assay plate by a pintool work station (Kalypsys, San Diego, CA), fluorescence intensities in the assay plates were measured by an Envision (PerkinElmer, Shelton, CT) plate reader using three labels for measuring blue, green and red fluorescence at […] 460, 535 and 590nm respectively.
% is scaled to controls: 0 for no effect and ±100 for the full control effect.

In the case of COCCc1ccc(OCC(O)CNC(C)C)cc1 (stereo not given), the outcome is reported as “inactive”.
With CO[Si](CCCOCC1CO1)(OC)OC (stereo not given) the outcome was “inactive”.
In the case of COC(=O)c1c(Cl)c(Cl)c(C(=O)OC)c(Cl)c1Cl, the outcome is reported as “inactive”.
With CN(C)CCCN1c2ccccc2CCc2ccc(Cl)cc21 the outcome was “inactive”.

Compared with NC(=O)c1cn(Cc2c(F)cccc2F)nn1, CN1CCN(c2cc3c(cc2F)c(=O)c(C(=O)O)cn3-c2ccc(F)cc2)CC1 is higher in “activity change” value: -0.0561% for the first, 0.568% for the second.

Going from C[C@](N)(Cc1ccc(O)cc1)C(=O)O to N[C@H](C(=O)O)c1ccc(O)cc1, the “activity change” value falls from 0.0346% to -0.0236%.

First: CC(C[N+](C)(C)C)OC(N)=O (stereo not given)
Second: C[N+](C)(C)CCCCCC[N+](C)(C)C
The “activity change” value of the first is lower: -0.0031% for the first, 0.0057% for the second.

First: Brc1c(NC2=NCCN2)ccc2nccnc12
Second: c1cnc(N2CCN(Cc3ccc4c(c3)OCO4)CC2)nc1
The “activity change” value of the first is higher: -0.0542% for the first, -0.11% for the second.

First: CC(=O)OCC(=O)[C@@]1(O)CC[C@H]2[C@@H]3CCC4=CC(=O)CC[C@]4(C)[C@H]3C(=O)C[C@@]21C
Second: CCOC(=O)[C@H](CCc1ccccc1)N[C@@H](C)C(=O)N1[C@H](C(=O)O)C[C@@H]2CCC[C@@H]21
The “activity change” value of the first is lower: -0.0425% for the first, 0.0224% for the second.

Going from Nc1c2c(nc3ccccc13)CCCC2O (stereo not given) to C[C@H](NC(CCc1ccccc1)C(=O)O)C(=O)N1CCC[C@H]1C(=O)O (stereo not given in full), the “activity change” value falls from 0.106% to 0.0234%.

First: O=C(O)CN(CCOCCOCCN(CC(=O)O)CC(=O)O)CC(=O)O
Second: O=C(O)CCCc1ccccc1
The “activity change” value of the first is higher: -0.0401% for the first, -0.0519% for the second.

Going from CCCN(CCC)CCc1cccc2c1CC(=O)N2 to CN(C)CCCSc1ccccc1NC(=O)/C=C/c1ccccc1, the “activity change” value falls from 0.0273% to 0.0104%.

Going from NS(=O)(=O)c1ccc(C(=O)O)cc1 to COC(=O)[C@@H](N)Cc1ccc(O)c(O)c1, the “activity change” value falls from 0.0322% to -0.114%.

With CO/N=C(/C(=O)N[C@@H]1C(=O)N2C(C(=O)OCOC(=O)C(C)(C)C)=C(C)CS[C@H]12)c1csc(N)n1 the “activity change” value was 0.0481%.

Going from CC(C)(CC(=O)O)C(=O)O to CCOC(=O)C(=O)OCC, the “activity change” value falls from 0.0453% [at 91.3 µM] to -0.0241% [at 91.3 µM].

Going from O=C1CC2CC1C1CCCC21 (stereo not given) to O=C1CCCN1C1CCCCC1, the “activity change” value falls from -0.0152% [at 91.3 µM] to -0.0708% [at 91.3 µM].

Compared with CN(C)CCCNCCCN(C)C, CCCCNC(=O)NCCCC is higher in “activity change” value: 0.0323% [at 91.3 µM] for the first, 0.0748% [at 91.3 µM] for the second.

First: COC(C)(C)CCCC(C)CC=O (stereo not given)
Second: C=CCCCCCCCCC=O
The “activity change” value of the first is lower: 0.0199% [at 91.3 µM] for the first, 0.103% [at 91.3 µM] for the second.

Going from CCCCOCCOCCOCCCC to CCOC(=O)c1ccc(C)cc1, the “activity change” value falls from 0.0177% [at 91.3 µM] to 0.0058% [at 91.3 µM].

Compared with N=C(N)c1ccccc1, NC(=O)Nc1ccccc1 is lower in “activity change” value: -0.0437% [at 91.3 µM] for the first, -0.0723% [at 91.3 µM] for the second.

Going from CC(=O)CC(C)(C)C1CCCCC1 to C=C(C)CS(=O)(=O)O, the “activity change” value rises from -0.0412% [at 91.3 µM] to -0.0268% [at 91.3 µM].

For NC(=O)c1ccc([N+](=O)[O-])cc1, the “activity change” value was -0.036% [at 91.3 µM].

With CCc1nccnc1CC the “activity change” value was -0.0657% [at 18.6 µM].

For COC(=O)NN, the “activity change” value was -0.117% [at 95.7 µM].
